# According to PubChem BioAssay (NCATS):
# Calls of active or inactive are those of the source. How the calls were made is not given here.
# Test: Immunotoxin (SS1P) sensitization/mitigation study. Vehicle arm (DMEM) (AID 1159513); further: potency means the concentration at half of the fitted maximal effect
# Conditions: cell viability with vehicle (DMEM); series mostly up to 46.1 µM; activity, % of control (viability): at the top concentration
Compound,"activity, % of control (viability)",Potency
CCCc1nc2c(C)cc(-c3nc4ccccc4n3C)cc2n1Cc1ccc(-c2ccccc2C(=O)O)cc1,102% (inactive),–
CC(C)n1c(C=C[C@H](O)C[C@H](O)CC(=O)O)c(-c2ccc(F)cc2)c2ccccc21,–,9.35 µM (active)
C[C@@H]1[C@@H](C(=O)C[C@H]2O[C@@H]3O[C@]4(C)CC[C@@H]5[C@H](C)CC[C@@H]([C@H]2C)[C@@]35OO4)O[C@@H]2O[C@]3(C)CC[C@H]4[C@H](C)CC[C@@H]1[C@@]24OO3,–,0.209 µM (active)
Cn1cnc2c(F)c(Nc3ccc(Br)cc3Cl)c(C(=O)NOCCO)cc21,87.3% (inactive),–
COc1cccc2c1C(=O)c1c(O)c3c(c(O)c1C2=O)C[C@@](O)(C(=O)CO)C[C@@H]3O[C@H]1C[C@H](N)[C@H](O)[C@H](C)O1,–,0.187 µM (active)
Cn1c(CCCC(=O)O)nc2cc(N(CCCl)CCCl)ccc21,104% (inactive),–
Cn1ccc2cc3c(cc21)CCN3C(=O)Nc1cccnc1,94% (inactive),–
Cc1ccc(-n2nc(C(C)(C)C)cc2NC(=O)Nc2ccc(OCCN3CCOCC3)c3ccccc23)cc1,88.9% (inactive),–
C[C@@H]1[C@@H](CC(C[C@H]2O[C@@H]3O[C@]4(C)CC[C@@H]5[C@H](C)CC[C@@H]([C@H]2C)[C@@]35OO4)C[S+](=O)([O-])c2ccc(COC(=O)N(C)C)cc2)O[C@@H]2O[C@]3(C)CC[C@H]4[C@H](C)CC[C@@H]1[C@@]24OO3 (some centres undefined),–,0.418 µM (active)
O=C1Nc2ccc(Cl)cc2[C@@](C#CC2CC2)(C(F)(F)F)O1,–,48.1 µM (active)
CC(C)C[C@H](NC(=O)[C@H](CCc1ccccc1)NC(=O)CN1CCOCC1)C(=O)N[C@@H](Cc1ccccc1)C(=O)N[C@@H](CC(C)C)C(=O)[C@@]1(C)CO1,–,0.0418 µM (active)
CN1CC(=O)N/C1=N/C(=O)Nc1cccc(Cl)c1,87.5% (inactive),–
COc1cc([C@@H]2c3cc4c(cc3[C@H](O)[C@H]3COC(=O)[C@H]23)OCO4)cc(OC)c1OC,–,0.0083 µM (active)
Cc1sc2c(c1C)C(c1ccc(Cl)cc1)=N[C@@H](CC(=O)OC(C)(C)C)c1nnc(C)n1-2,–,10.5 µM (active)
CN(C)CCN(C)CCc1ccc(Cl)c(Cl)c1,89.8% (inactive),–
CC1=C(/C=C/C(C)=C/C=C/C(C)=C/C(=O)Nc2ccc(O)cc2)C(C)(C)CCC1,–,23.5 µM (active)
CS(=O)c1ccc(-c2nc(-c3ccc(F)cc3)c(-c3ccncc3)[nH]2)cc1 (centres undefined),85.1% (inactive),–
C=CC(=O)Nc1cc2c(Nc3ccc(F)c(Cl)c3)ncnc2cc1OCCCN1CCOCC1,–,26.4 µM (active)
CC(=O)SC[C@@H](C)C(=O)N1CCC[C@H]1C(=O)N[C@@H](Cc1ccccc1)C(=O)O,96.8% (inactive),–
CCN(CCO)CCCC(C)Nc1ccnc2cc(Cl)ccc12 (centres undefined),106% (inactive),–
CCC(C)n1ncn(-c2ccc(N3CCN(c4ccc(OC[C@H]5CO[C@](Cn6cncn6)(c6ccc(Cl)cc6Cl)O5)cc4)CC3)cc2)c1=O (some centres undefined),–,16.6 µM (active)
COc1cc(Nc2c(C#N)cnc3cc(OCCCN4CCN(C)CC4)c(OC)cc23)c(Cl)cc1Cl,–,23.5 µM (active)
CO[C@@H](C(=O)N1Cc2[nH]nc(NC(=O)c3ccc(N4CCN(C)CC4)cc3)c2C1)c1ccccc1,–,23.5 µM (active)
Nc1ncn([C@@H]2O[C@H](CO)[C@@H](O)[C@H]2O)c(=O)n1,–,14.8 µM (active)

# Test: High-throughput drug toxicity screening in the BPDCN cell line Gen2.2 (AID 1224824);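 further: cells exposed to compounds for 48 h before reading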
# Conditions: Gen2.2 BPDCN cells; at 45.8 µM (top of the series)
# Procedure, shortened: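 CellTiter-Glo luminescence after 48 h compound exposure of Gen2.2 cells; percent activity set with DMSO as 100% and bortezomib (9.2 uM final) as 0%. Cells seeded at 500 per well, RPMI + 10% FBS, 37 °C.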
row,Compound,"cell viability, % of control (lower = more cytotoxic)"
1,C[C@@H]1[C@@H](C(=O)C[C@H]2O[C@@H]3O[C@]4(C)CC[C@@H]5[C@H](C)CC[C@@H]([C@H]2C)[C@@]35OO4)O[C@@H]2O[C@]3(C)CC[C@H]4[C@H](C)CC[C@@H]1[C@@]24OO3,9%
2,CC(C)CC(N(C)C)C1(c2ccc(Cl)cc2)CCC1 (centres undefined),134%
3,Cn1c(CCCC(=O)O)nc2cc(N(CCCl)CCCl)ccc21,53.7%
4,CN1CCN(C(=O)O[C@H]2c3nccnc3C(=O)N2c2ccc(Cl)cn2)CC1,126%
5,C[C@@H]1[C@@H](CC(C[C@H]2O[C@@H]3O[C@]4(C)CC[C@@H]5[C@H](C)CC[C@@H]([C@H]2C)[C@@]35OO4)C[S+](=O)([O-])c2ccc(COC(=O)N(C)C)cc2)O[C@@H]2O[C@]3(C)CC[C@H]4[C@H](C)CC[C@@H]1[C@@]24OO3 (some centres undefined),15.5%
6,Cc1sc2c(c1C)C(c1ccc(Cl)cc1)=N[C@@H](CC(=O)OC(C)(C)C)c1nnc(C)n1-2,1.32%
7,CN(C)CCN(C)CCc1ccc(Cl)c(Cl)c1,137%
8,NCC1(CC(=O)O)CCCCC1,114%
9,CCCC(C)(COC(N)=O)COC(=O)NC(C)C (centres undefined),386%
10,CN(C)[C@@H]1C(=O)C(C(N)=O)=C(O)[C@@]2(O)C(=O)C3=C(O)c4c(O)cccc4[C@@](C)(O)[C@H]3C[C@@H]12,333%

# Test: High-throughput drug toxicity screening in the BPDCN cell line Cal-1 (AID 1224825)
# Conditions: Cal-1 BPDCN cell viability, qHTS; at 45.8 µM (top of the series)
# Procedure, shortened: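 Viability of the BPDCN line Cal-1 is measured as ATP-based luminescence (CellTiter-Glo) following 48 h incubation with compounds. Percent activity uses DMSO-treated wells as 100% and 9.2 uM bortezomib as 0%.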
row,Compound,viability (% of control)
1,C[C@@H]1[C@@H](C(=O)C[C@H]2O[C@@H]3O[C@]4(C)CC[C@@H]5[C@H](C)CC[C@@H]([C@H]2C)[C@@]35OO4)O[C@@H]2O[C@]3(C)CC[C@H]4[C@H](C)CC[C@@H]1[C@@]24OO3,7.82%
2,CC(C)CC(N(C)C)C1(c2ccc(Cl)cc2)CCC1 (centres undefined),105%
3,Cn1c(CCCC(=O)O)nc2cc(N(CCCl)CCCl)ccc21,6.62%
4,CN1CCN(C(=O)O[C@H]2c3nccnc3C(=O)N2c2ccc(Cl)cn2)CC1,135%
5,C[C@@H]1[C@@H](CC(C[C@H]2O[C@@H]3O[C@]4(C)CC[C@@H]5[C@H](C)CC[C@@H]([C@H]2C)[C@@]35OO4)C[S+](=O)([O-])c2ccc(COC(=O)N(C)C)cc2)O[C@@H]2O[C@]3(C)CC[C@H]4[C@H](C)CC[C@@H]1[C@@]24OO3 (some centres undefined),13.4%
6,Cc1sc2c(c1C)C(c1ccc(Cl)cc1)=N[C@@H](CC(=O)OC(C)(C)C)c1nnc(C)n1-2,2.41%
7,CN(C)CCN(C)CCc1ccc(Cl)c(Cl)c1,92.7%
8,NCC1(CC(=O)O)CCCCC1,104%
9,CCCC(C)(COC(N)=O)COC(=O)NC(C)C (centres undefined),110%
10,CN(C)[C@@H]1C(=O)C(C(N)=O)=C(O)[C@@]2(O)C(=O)C3=C(O)c4c(O)cccc4[C@@](C)(O)[C@H]3C[C@@H]12,83.2%
